Screening data as filed in PubChem BioAssay.
Only some compounds are listed: those with a hit (about 7.8% of all), similar ones and a draw of the others.
HCMV inh = qHTS Assay for inhibitors of the human cytomegalovirus (HCMV); actives 4.5% (n = 410,000); HFF cells, HCMV-luciferase reporter, 72 h; hits give low values; AID 1259415, 2018; activity change, negative = inhibition, % at 57.5 µM; in the data active = activity change below about -60%; inconclusive = no clear call, values can overlap the other calls; inactive = above about -39%
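Steps: HFFs plated, 16 h 37C; compounds added; HCMV-luciferase added to MOI 1 PFU/cell; 72 h 37C; OneGlo reagent, 5 min room temperature; luminescence read, normalized to controls.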
HCV inhibitor = qHTS Assay for Inhibitors of Hepatitis C Virus (HCV); AID 651820, 2012; Huh7.5.1 HCVcc-Cre infection, luciferase reporter, 44 h; Potency, µM (titrated, usually from 41.8 µM), for the others: at the top dose activity change, negative = inhibition, usual class: inhibitors; actives 3.4% (n = 340,000); active = well fitted inhibition curve with a large enough effect; inconclusive = small, poorly fitted or top-dose-only effect, or another doubt; inactive = no such curve, though single readings can be large or run the other way; also: potency is read from the fitted curve at half-maximal effect
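Seed cells (1,000/well) for 4 h; treat with compound and infect with HCVcc-Cre, moi about 0.5. Incubate 44 h, then detect luciferase activity.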
Marburg entry inh = qHTS for inhibitors of binding or entry into cells for Marburg Virus | Marburg virus pseudotyped entry inhibition, cell reporter | Potency, µM (top dose mostly 37.8 µM), for the others: top-dose activity change, negative = inhibition, most hits filed as inhibitors | actives 1.8% (n = 300,000); calls by dose curve; tested in HEK293 cells; also: potency is read from the fitted curve at half-maximal effect
VACV Venus inh = qHTS for Stage-Specific Inhibitors of Vaccinia Orthopoxvirus: Venus Reporter Primary qHTS; Vaccinia virus Venus reporter expression, fluorescence; Potency, µM (top dose mostly 36.5 µM), for the others: top-dose activity change, negative = inhibition, hits mostly inhibitors; actives 0.46% (n = 330,000); AID 720580, 2013; calls by dose curve; tested in A549 cells; also: potency is read from the fitted curve at half-maximal effect; nearly all actives have a fitted effect of over 30% in size
Lassa entry inh = qHTS for Inhibitors of binding or entry into cells for Lassa Virus; Lassa virus pseudotype entry inhibition, cell reporter; AID 540256, 2011; actives 1.2% (n = 300,000); Potency, µM (doses to about 37.9 µM), without a hit: at the highest dose activity change, negative = inhibition, actives largely listed as inhibitors; calls by dose curve; tested in HEK293 cells; also: potency is read from the fitted curve at half-maximal effect; nearly all actives have a fitted effect of over 50% in size
Vaccinia mCherry = qHTS for Stage-Specific Inhibitors of Vaccinia Orthopoxvirus: mCherry Reporter Primary qHTS | Vaccinia virus mCherry reporter infection, fluorescence | Potency, µM (titrated, usually from 36.5 µM), for inactives: at the highest dose activity change, negative = inhibition, usual class: inhibitors | actives 0.63% (n = 310,000) | AID 720579, 2013; calls by dose curve; tested in A549 cells; also: potency is read from the fitted curve at half-maximal effect; nearly all actives have a fitted effect of over 35% in size
* hit, by the source's call; i = inactive; ? = inconclusive; . = not tested or not shown; ! = repeats disagree; [ ] = remark or other dose. % is scaled to controls: 0 for no effect and ±100 for the full control effect.

SMILES | HCMV inh | HCV inhibitor | Marburg entry inh | VACV Venus inh | Lassa entry inh | Vaccinia mCherry
Cc1ccc(NC(=O)c2c(C)oc3ccc(O)c(CN4CCCCC4)c23)cc1 | -65* | . | ? | -4% | ? | -11%
COc1cc(C2C3=C(COC3=O)Oc3cc4c(cc32)OCO4)cc(OC)c1O (stereo not drawn) | -79* | -18% | ? | ? | ? | 32µM*
FC(F)(F)c1cccc(Nc2nc3nonc3nc2Nc2ccc(Cl)cc2)c1 | -98* | . | ? | 1.8µM* | ? | 2µM*
N#Cc1ccc(C(=O)Nc2ccc3ccccc3c2)cc1 | 13 | -22% | ? | 2% | 4µM* | ?
COc1ccccc1C1CN(CCNC(=O)c2cnsn2)Cc2ccccc2O1 (stereo not drawn) | . | . | . | -5% | . | -21%
O=c1c2ccccc2nc2n1C(CSc1ccccc1)CS2 (stereo not drawn) | -31 | 17% | 23%[46.1 µM] | 2% | 8%[46.1 µM] | -15%
CC1(C)C(=O)C=C[C@]2(C)C1CC(=O)[C@]1(C)C2CC[C@@]2(C)C(c3ccoc3)OC(=O)C3O[C@@]321 (stereo partly drawn) | . | . | . | -8% | . | -10%
Cc1ccc(NC(=O)c2cc(S(=O)(=O)NCCC3=CCCCC3)ccc2F)cc1 | -84* | ? | ? | ? | ? | -27%
COc1ccc(S(=O)(=O)NCCc2csc(-c3ccc(F)cc3)n2)cc1F | -9 | . | . | -17% | -16%[46.1 µM] | -22%
CCCCNC(=O)C1CCCN(Cc2nc(-c3ccc(Cl)cc3)oc2C)C1 (stereo not drawn) | 2 | . | 11%[46.1 µM] | ? | -6%[46.1 µM] | ?
CNC(=O)CN(c1ccc(Oc2ccccc2)cc1)S(=O)(=O)c1ccc(C)cc1 | -2 | . | -15% | -13% | 7.1µM* | i
CC1Sc2ccc(S(=O)(=O)NCCc3ccc(S(N)(=O)=O)cc3)cc2NC1=O (stereo not drawn) | ? | 3% | 0%[46.1 µM] | -2% | 7%[46.1 µM] | i
O=C1[C@H]2[C@H]3[C@H](O)[C@H](O)C/C(=N\OCc4ccccc4)[C@@H]3CC[C@H]2C(=O)N1Cc1ccc2c(c1)OCO2 | . | . | -17%[14.2 µM] | . | . | .
CC(C)=CCC/C(C)=C/Cc1c(O)ccc(C(=O)/C=C/c2ccc(O)cc2)c1O | -24 | 25µM* | -5% | -13% | ? | ?
CC(C)(C)NCC(O)COc1ccccc1C1CCCC1 (stereo not drawn) | -78* | ? | . | ? | . | -18%
CC(=O)c1c(C)[nH]c(C(=O)OCc2c(F)cccc2Cl)c1C | -62* | 10µM* | ? | -28% | ? | ?
Cc1ccc(C(=O)Nc2nccc(-c3cccs3)n2)cc1 | -6 | 1% | 19% | . | -1% | .
O=C(/C=C/c1ccc(O)cc1)c1ccc(O)cc1O | 29 | -11% | 10µM*! | ? | ? | ?
CC12CCC(=O)N1C(C(=O)Nc1cc(C(F)(F)F)ccc1N1CCOCC1)CS2 (stereo not drawn) | -8 | 8.9µM* | -6% | -5% | 0% | -12%
Fc1cccc(-n2ncc3c2ncn2nc(Cc4ccccc4)nc32)c1 | ? | . | 7%[46.1 µM] | -10% | 1%[46.1 µM] | -9%
COc1ccc(Cl)cc1NC(=O)COC(=O)C1=NNC(=O)CC1 | -67* | ? | 8% | -17% | ? | i
CCn1c(C(=O)NCc2cc(Br)ccc2OC)cc2oc3ccccc3c21 | ? | . | 2.8µM* | -1% | . | 7%
COc1ccc(C(NC(=O)C2CCN(CCOc3ccc(Cl)cc3Cl)CC2)c2ccccn2)cc1 (stereo not drawn) | 11 | . | . | -8% | . | -3%
CCOc1ccc(-c2nnn(CC(=O)N3CCCC(C)C3)n2)cc1 (stereo not drawn) | -70* | -20% | . | . | . | .
c1ccc(-c2cc(CSc3nc4ccccc4[nH]3)on2)cc1 | ? | 4µM* | ? | ? | -15% | .
C[n+]1ccccc1/C=C/c1cc(Br)ccc1O | -23 | ? | . | . | . | .
CC(=O)N1c2ccc(S(=O)(=O)N3CCC(C(=O)Nc4cc(C)cc(C)c4)CC3)cc2CC1C (stereo not drawn) | -61* | 3% | . | . | . | .
CC(=O)c1ccc(OCC(=O)c2cc(C)n(-c3ccc4c(c3)OCO4)c2C)cc1 | -40 | 13µM* | ? | -15% | ? | -23%
Cc1cccc(-n2ncc3c(N4CCCC(C)C4)ncnc32)c1 (stereo not drawn) | -35 | . | . | 2% | -22%[46.1 µM] | -6%
Cc1nn(Cc2ccc(C(=O)Nc3ccc(C(=O)OC(C)C)cc3)o2)c(C)c1Cl | -1 | ? | ? | -28% | ? | -6%
